Screening results: PubChem, several laboratories
PvdQ acylase = P. aeruginosa PvdQ acylase inhibition; purified PvdQ acylase, fluorescence plate reader; inhibition, % at 10 µM; 340,000 compounds, 0.063% hits; AID 488965; in the data active = inhibition above about 30%, passing the limit was not always enough;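 also: 0% = vehicle neutral wells and 100% = reference inhibitor wells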
Efflux pump mplx = blocks antifungal efflux pumps in multiplex yeast assay; S. cerevisiae Candida pump triplex, Nile Red efflux; inhibition, % at 10 µM; 330,000 compounds, 0.44% hits; AID 485275;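 active = plate passing quality check with inhibition over a set limit, or well fluorescence over plate mean plus 4 SD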;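 also: Nile Red retained in pooled yeast measured as flow cytometry median fluorescence; 0% = buffer negative control and 100% = Enniatin B positive control; higher means more Nile Red kept so more efflux inhibition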
ERp5 inh = blocks human ERp5 reductase activity on insulin | Q15084 | ERp5 insulin aggregation, absorbance 650 nm, 90 min | inhibition, % at 9.99 µM | 350,000 compounds, 0.05% hits;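 active = mean replicate inhibition above about 25%, with every replicate also reaching it, limit read from the data, passing the limit was not always enough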
Target sequence (Q15084 whole entry, looked up): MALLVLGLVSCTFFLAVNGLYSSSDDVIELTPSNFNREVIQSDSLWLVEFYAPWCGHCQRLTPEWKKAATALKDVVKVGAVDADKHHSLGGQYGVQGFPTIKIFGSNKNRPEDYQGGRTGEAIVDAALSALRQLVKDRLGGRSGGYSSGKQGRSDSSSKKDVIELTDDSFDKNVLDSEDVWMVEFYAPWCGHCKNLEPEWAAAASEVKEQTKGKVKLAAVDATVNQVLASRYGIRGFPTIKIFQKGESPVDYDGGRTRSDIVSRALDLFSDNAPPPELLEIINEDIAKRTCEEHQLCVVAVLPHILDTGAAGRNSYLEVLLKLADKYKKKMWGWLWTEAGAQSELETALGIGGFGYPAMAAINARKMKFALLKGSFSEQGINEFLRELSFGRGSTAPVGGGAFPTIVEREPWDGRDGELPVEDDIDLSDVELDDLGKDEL
PDI turbidity = blocks human protein disulfide isomerase activity; 350,000 compounds, 0.052% hits; inhibition, % at 10 µM; P07237; PDI insulin aggregation turbidity, A650, 90 min;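 active = mean inhibition across replicates of 30% or more, whatever share of single replicates reach that level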
Rtt109 HAT inh = inhibitors of Candida albicans Rtt109/Vps75 histone acetyltransferase | purified Rtt109/Vps75, ThioGlo CoA-SH fluorescence, 4 h | inhibition, % at 34.9 µM | 330,000 compounds, 0.16% hits | AID 540336;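 active = inhibition of at least 50% in every replicate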
Starred values were filed as active, the others as inactive. Hits are enriched below; roughly 0.54% of the tested compounds scored in any of these assays.

`COCC(=O)N1[C@H](CO)[C@@H](c2ccccc2)C12CN(C(=O)Cc1ccccn1)C2` gave ERp5 inh -1.7.
`C[C@H](CO)N1C[C@H](C)[C@H](CN(C)S(=O)(=O)c2ccc(Cl)cc2)OCCCC[C@H](C)Oc2ccc(NS(=O)(=O)c3ccccc3)cc2C1=O` gave ERp5 inh 0.8.
For CCOC(=O)Cn1c(C)[n+](CC(=O)c2ccccc2)c2ccccc21 the results were PvdQ acylase -2.3, Efflux pump mplx 0.0, ERp5 inh 2.6, PDI turbidity 9.8 and Rtt109 HAT inh 54.7*.
`COc1ccc(NC(=O)Nc2ccc3c(c2)CC(=O)N([C@H](C)CO)C[C@H](C)[C@@H](CN(C)S(=O)(=O)c2ccc(C)cc2)O3)cc1` gave ERp5 inh 0.3.
For Cc1ccc2c(C)cc[n+](CCCS(=O)(=O)[O-])c2c1 the results were PvdQ acylase -9.4, Efflux pump mplx 0.1, PDI turbidity -2.2 and Rtt109 HAT inh 1.0.
For O=c1c(OC2OC(CO)C(O)C(O)C2OC2OC(CO)C(O)C(O)C2O)c(-c2ccc(O)cc2)oc2cc(O)cc(O)c12 (stereo not given) the results were PvdQ acylase 17.9, Efflux pump mplx -0.2, ERp5 inh -1.0 and Rtt109 HAT inh 11.5.
COc1ccc2c3c([nH]c2c1)[C@@H](CO)N(Cc1nccs1)CC31CN(C(=O)C2CCC2)C1 was read as ERp5 inh 3.0.
`COC(=O)[C@]1(Cc2ccccc2)N=C(c2ccc(OCCCO)cc2)O[C@@H]1c1ccccc1N=[N+]=[N-]` gave ERp5 inh 2.8.
`COC(=O)CC1(C(=O)OC)Oc2ccccc2C(=O)N1c1ccc(F)cc1F` (stereo not given) gave PvdQ acylase -5.4, Efflux pump mplx 0.0, ERp5 inh -2.4, PDI turbidity -0.9 and Rtt109 HAT inh 57.2*.
Screening CC(=O)Nc1ccc(OCc2cccc([N+](=O)[O-])c2)cc1 returned PvdQ acylase 3.0, Efflux pump mplx 0.0, ERp5 inh -1.4, PDI turbidity 0.9 and Rtt109 HAT inh 58.0*.
For O=C(C[C@H]1C=C[C@H](NS(=O)(=O)c2ccc(F)cc2)[C@@H](CO)O1)NCc1ccccc1F the results were ERp5 inh 0.0.
Screening CN1CCN(CCn2c(=S)[nH]c3ccccc3c2=O)CC1 returned PvdQ acylase -9.3, Efflux pump mplx 0.0, ERp5 inh -1.3, PDI turbidity 4.9 and Rtt109 HAT inh -0.3.
For CO[C@H]1CN(C)C(=O)c2cc(NC(=O)c3cnccn3)ccc2OC[C@H](C)N(CC2CC2)C[C@H]1C the results were ERp5 inh 11.0.
`C[C@@H]1CN([C@@H](C)CO)C(=O)c2cc(C#CC3CCCCC3)cnc2O[C@@H]1CN(C)S(=O)(=O)c1ccccc1` gave ERp5 inh 28.6*.
Screening COc1ccccc1C(=O)CSc1nccn1C returned PvdQ acylase 9.6, Efflux pump mplx 0.0, ERp5 inh 2.0, PDI turbidity -8.8 and Rtt109 HAT inh 53.8*.
For CC[n+]1c(/C=C/c2c[nH]c3ccccc23)ccc2cc(C)ccc21 the results were PvdQ acylase -19.2, ERp5 inh 6.8 and Rtt109 HAT inh 84.1*.
O=c1c(OC2OC(CO)C(O)C(O)C2O)c(-c2ccc(O)c(O)c2)oc2cc(O)cc(O)c12 (stereo not given) was read as PvdQ acylase 3.3, ERp5 inh 1.6, PDI turbidity 53.8* and Rtt109 HAT inh 3.2.
`Cc1cccc(Oc2ccc(NS(=O)(=O)c3ccc(C)c(C(=O)O)c3)cc2)c1` gave PvdQ acylase -16.2, Efflux pump mplx -0.1, ERp5 inh 26.1*, PDI turbidity 5.7 and Rtt109 HAT inh 11.6.
C[C@H](CO)N1C[C@H](C)[C@@H](CN(C)Cc2ccc(C(=O)O)cc2)Oc2ccc(NS(=O)(=O)c3ccc(Cl)cc3)cc2CC1=O was read as ERp5 inh 3.3.
`COc1ccc(N=C(C)C2=C(O)CSC2=O)cc1` gave PvdQ acylase 43.8*, Efflux pump mplx -0.1, ERp5 inh 16.8, PDI turbidity -2.4 and Rtt109 HAT inh 7.6.
COc1cccc(NC(=O)CSc2nc3c(sc4ccccc43)c(=O)n2CCN(C)C)c1 was read as PvdQ acylase -3.5, Efflux pump mplx 0.3, ERp5 inh 2.3, PDI turbidity -3.5 and Rtt109 HAT inh 142.0*.
For Oc1cc(O)c(CN2CCOCC2)cc1CN1CCOCC1 the results were PvdQ acylase -16.5, ERp5 inh 4.0, PDI turbidity -2.2 and Rtt109 HAT inh 101.2*.
For CN(C)Cc1cn(CC[C@H]2CC[C@@H](NS(=O)(=O)c3ccc(-c4ccccc4)cc3)[C@@H](CO)O2)nn1 the results were ERp5 inh -1.5.
Screening CCOC(=O)/C=C/S(=O)(=O)c1ccc(NC(C)=O)cc1 returned PvdQ acylase -3.1, Efflux pump mplx 0.0, PDI turbidity -3.4 and Rtt109 HAT inh 123.6*.
Screening COC(C(=O)Nc1ccc(F)cc1F)c1ccccc1 (stereo not given) returned PvdQ acylase 5.2, Efflux pump mplx 0.1, PDI turbidity 22.2 and Rtt109 HAT inh -6.3.
CC(C)C(C(=O)Nc1cccnc1)N1C(=O)c2ccccc2C1=O (stereo not given) was read as PvdQ acylase 1.9, Efflux pump mplx -0.1, PDI turbidity -10.9 and Rtt109 HAT inh 52.9*.
Screening O=C(NC1CCCC1)c1cc(Cl)ccc1[N+](=O)[O-] returned PvdQ acylase 94.1*, Efflux pump mplx 0.1, ERp5 inh -1.4, PDI turbidity -1.5 and Rtt109 HAT inh -4.2.
Screening O=C(NCC(=O)N1CCCCC1)c1ccc2ccccc2c1 returned PvdQ acylase 8.1, Efflux pump mplx -0.2, ERp5 inh 0.8, PDI turbidity -7.9 and Rtt109 HAT inh 51.7*.
`O=C1CSC(=S)N1/N=C/c1cc(Br)c(O)c(Br)c1` gave PvdQ acylase -12.2, Efflux pump mplx 7.5*, PDI turbidity 2.8 and Rtt109 HAT inh 11.0.
CC(=O)N(c1ccc2oc(=O)sc2c1)S(=O)(=O)c1cccc2cccnc12 was read as PvdQ acylase -7.7, Efflux pump mplx -0.3, ERp5 inh 1.4, PDI turbidity 9.8 and Rtt109 HAT inh 135.1*.
Screening CCCc1ccc(/C=C2\C(=O)c3ccccc3C(O)=C2C(=O)OCC)cc1 returned Efflux pump mplx 1.9*.
For C[C@@H](CN1CCC[C@H]1CN1C(N)=NC[C@@H]1Cc1ccccc1)N1C[C@@H](Cc2ccccc2)N(CCc2ccc(Cl)c(Cl)c2)C1=N the results were PvdQ acylase -24.2, Efflux pump mplx 0.1, PDI turbidity 19.0 and Rtt109 HAT inh 59.2*.
`CC(=O)Nc1ccc(C(O)(C(F)(F)F)C(F)(F)F)cc1` gave PvdQ acylase -4.3, Efflux pump mplx -0.1, ERp5 inh 1.1, PDI turbidity -2.3 and Rtt109 HAT inh 3.0.
For O=c1c2cc(F)ccc2sn1-c1ccc(F)cc1 the results were PvdQ acylase -3.9, Efflux pump mplx 0.0, PDI turbidity -2.6 and Rtt109 HAT inh inconclusive.
Screening O=C(C1CCC1)N1CCc2cc(S(=O)(=O)NC3CCCC3)ccc21 returned PvdQ acylase -1.7, Efflux pump mplx -0.1, PDI turbidity -11.0 and Rtt109 HAT inh 4.4.
